Test results: PubChem BioAssay (EPA / NIEHS)
The source made the active and inactive calls. How the source made its calls: active means hit-call score of the fitted dose curve at least 0.9, where 1 is the maximum; inactive means score below 0.9.

Assay: ATG_DR4_LXR_CIS: Attagene CIS-FACTORIAL HepG2 Assay for human Liver X Receptor (LXR), DR4 submotif (AID 2282929)
Conditions: HepG2 Attagene DR4 cis-reporter, mRNA transcription; actives raise or lower the signal
Procedure: ATG_CIS is a cell-based, multiplexed-readout assay that uses HepG2, a human liver cell line, with measurements taken at 24 hours after chemical dosing in a 24-well plate.ATG_DR4_LXR_CIS is one of 52 assay component(s) measured or calculated from the ATG_CIS assay. It is designed to make measurements of mRNA induction, a form of inducible reporter, as detected with fluorescence intensity signals by Reverse transcription polymerase chain reaction (RT-PCR) and Capillary electrophoresis technology.Data from the assay component ATG_DR4_LXR_CIS was analyzed into 1 assay endpoint. This assay endpoint, ATG_DR4_LXR_CIS, was analyzed with bidirectional fitting relative to DMSO as the negative control and baseline of activity. Using a type of inducible reporter, measures of mRNA for gain or loss-of-signal activity can be used to understand the reporter gene at the transcription factor-level as they relate to the gene NR1H2 and NR1H3. Furthermore, this assay endpoint can be referred to as a primary readout, because this assay has produced multiple assay endpoints where this one serves a reporter gene function. To generalize the intended target to other relatable targets, this assay endpoint is annotated to the nuclear receptor intended target family, where the subfamily is non-steroidal.
Human liver HepG2 cells are transiently transfected with multiple reporter transcription units (MRTUs) in 6-well plates using FuGene 6 reagent (Roche; 3 ml FuGene/1 mg DNA). The MRTU constructs are regulated by a cis-regulating element (promoter). […] A major difference between the CIS and TRANS system is that in CIS activities of endogenous TFs are measured, whereas the TRANS assay evaluates changes in activities of exogenous, chimeric NR-Gal4 proteins. […] At the end of 24 hour incubation, total RNA was isolated using TriZol reagent (Invitrogen). The isolated RNA is then reverse-transcribed using oligo(dT) primer and Mo-MLV reverse transcriptase (Invitrogen) with DNAse I (Ambion) treatment for 30 min. The one-tenth of the produced cDNA was amplified by PCR using Taq DNA polymerase (Invitrogen) and two reporter sequence-specific primers. The PCR products were fluorescently labeled by primer extension with 6-arboxyfluorescein (6-FAM) 5'-labeled reporter sequence-specific primer (2 min at 95 C, 20 s at 68 C and 10 min at 72 C) and these products were digested with 5U of HpaI (New England Biolabs) for 2h at 37 C. The fragments were purified using Qiaquick PCR columns (Qiagen), analyzed on an ABI 3130xL genetic analyzer (Applied Biosystems) with peak positions identified by using a set of X-rhodamine (ROX)-labeled MapMarker1000 molecular weight standards (BioVentures). The raw capillary electrophoresis data was processed using Attagraph software (Attagene).

**Q.** With `CC(C)Nc1ccc(Nc2ccccc2)cc1` as the compound, how does the AC50 read?
**A.** 32.4 µM (active)

**Q.** Which outcome does the source give for `NC(=O)C(F)(F)C(F)(F)F` here?
**A.** inactive

**Q.** For `O=C(O)CF`, which outcome is on record?
**A.** inactive

**Q.** Which outcome does the source give for `CCC(C)(C)c1ccc(O)cc1` here?
**A.** inactive

**Q.** With `CCOP(=S)(OCC)SCn1nnc2ccccc2c1=O` as the compound, how does the AC50 read?
**A.** 64.7 µM (active)

**Q.** Which outcome does the source give for `c1nc[nH]n1` here?
**A.** inactive

**Q.** Which AC50 does the source give for `ClC(Cl)=C(c1ccc(Cl)cc1)c1ccccc1Cl` here?
**A.** 27.3 µM (active)

**Q.** With `COP(=O)(CCC(=O)NCO)OC` as the compound, how does the outcome read?
**A.** inactive

**Q.** With `CCOc1ccc(C(C)(C)COCc2cccc(Oc3ccccc3)c2)cc1` as the compound, how does the outcome read?
**A.** inactive

**Q.** For `ClC(Cl)c1ccccc1`, which outcome is on record?
**A.** inactive

**Q.** Which outcome does the source give for `CC(C)(C)OOC(C)(C)C` here?
**A.** inactive

**Q.** Which outcome does the source give for `FC(F)(F)C(F)(C(F)(F)F)C(F)(F)C(F)(F)CC1CO1` (stereo not given) here?
**A.** inactive

**Q.** Which outcome does the source give for `CCOC(=O)c1ccccc1C(=O)OCC` here?
**A.** inactive

**Q.** With `Nc1ccc(Sc2ccc(N)cc2)cc1` as the compound, how does the outcome read?
**A.** inactive

**Q.** Which outcome does the source give for `Oc1ccccc1Br` here?
**A.** inactive

**Q.** With `CCCCC(CC)COC(=O)c1c(Br)c(Br)c(Br)c(Br)c1C(=O)OCC(CC)CCCC` (stereo not given) as the compound, how does the outcome read?
**A.** inactive

**Q.** With `O=NN1CCCC1` as the compound, how does the outcome read?
**A.** inactive

**Q.** Which outcome does the source give for `CCN(CC)c1ccccc1` here?
**A.** inactive

**Q.** Which outcome does the source give for `CC(Cc1ccc(OCC(=O)O)cc1)NCC(O)c1csc(C(F)(F)F)n1` (stereo not given) here?
**A.** inactive

**Q.** Which outcome does the source give for `O=C(O)C1C(C(=O)O)C2(Cl)C(Cl)=C(Cl)C1(Cl)C2(Cl)Cl` (stereo not given) here?
**A.** inactive

**Q.** With `O=[N+]([O-])c1cc(Cl)ccc1Cl` as the compound, how does the outcome read?
**A.** inactive

**Q.** For `C/C(=N\NC(=O)Nc1cc(F)cc(F)c1)c1ncccc1C(=O)O`, which outcome is on record?
**A.** inactive

**Q.** With `CC(=O)CCc1ccc2c(c1)OCO2` as the compound, how does the outcome read?
**A.** inactive

**Q.** With `N#Cc1cc([N+](=O)[O-])ccc1N` as the compound, how does the outcome read?
**A.** inactive

**Q.** Which outcome does the source give for `FC(F)(F)c1ccc(Cl)cc1` here?
**A.** inactive

**Q.** Which outcome does the source give for `O=C(O)C(Cl)Cl` here?
**A.** inactive

**Q.** For `O=C(O)C(F)(F)OC(F)(F)C(F)(F)OC(F)(F)C(=O)O`, which outcome is on record?
**A.** inactive

**Q.** For `CCCN(CCC)c1c([N+](=O)[O-])cc(C(C)C)cc1[N+](=O)[O-]`, which AC50 is on record?
**A.** 5.57 µM (active)

**Q.** Which outcome does the source give for `c1ccc(OP(Oc2ccccc2)Oc2ccccc2)cc1` here?
**A.** inactive

**Q.** For `Oc1ccc(I)cc1`, which outcome is on record?
**A.** inactive

**Q.** With `COP(=O)(O)OC` as the compound, how does the outcome read?
**A.** inactive

**Q.** Which AC50 does the source give for `Cc1cc(C)c(C(=O)P(=O)(c2ccccc2)c2ccccc2)c(C)c1` here?
**A.** 11.5 µM (active)

**Q.** For `CC(Cl)CN(C)C` (stereo not given), which outcome is on record?
**A.** inactive

**Q.** For `CCOC(=O)c1ccccc1N`, which outcome is on record?
**A.** inactive

**Q.** With `Cn1[nH]nnc1=S` as the compound, how does the outcome read?
**A.** inactive

**Q.** Which outcome does the source give for `CC(C)(C)c1ccc(O)cc1` here?
**A.** inactive

**Q.** With `CCCCCCCc1ccc(O)cc1` as the compound, how does the outcome read?
**A.** inactive

**Q.** With `CCNc1nc(Cl)nc(NC(C)(C)C)n1` as the compound, how does the outcome read?
**A.** inactive

**Q.** Which outcome does the source give for `ClC(Cl)(Cl)c1ccccc1` here?
**A.** inactive

**Q.** For `CCOP(=S)(NC(C)C)Oc1ccccc1C(=O)OC(C)C` (stereo not given), which AC50 is on record?
**A.** 26.5 µM (active)
